About 83,000 compounds went through this panel and 20% of them were active in at least one assay; those are over-represented in the sample as a whole.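 Growth was measured after 48 h exposure to one concentration of compound in 96-well plates. Values under 10 count as active.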 Values without a mark were called inactive. Activity calls are given as the source filed them.

What all share (assay): NCI-60 one-dose screen, 48 h (100 = growth as untreated, 0 = no growth, -100 = all killed)
One test relates to HCT-15 colon. As to conditions: 10 µM unless noted.
Another test relates to SNB-75 CNS. As to conditions: 10 µM unless noted.
For the next test, the system named is SNB-19 CNS. As to conditions: 10 µM unless noted.
Another test deals with U251 CNS. The settings on record: 10 µM unless noted.
The next test has as its system PC-3 prostate. The settings on record: 10 µM unless noted.
In another test the test system is SK-MEL-5 melanoma. As to conditions: 10 µM unless noted.
Another test has as its system UACC-62 melanoma. As to conditions: 10 µM unless noted.
Another test deals with LOX IMVI melanoma. As to conditions: 10 µM unless noted.
For the next test, the system named is SK-MEL-28 melanoma. As to conditions: 10 µM unless noted.
The test system of a further test is SK-MEL-2 melanoma. The settings on record: 10 µM unless noted.
The subject of the next test is EKVX NSCLC. As to conditions: 10 µM unless noted.
In the next test the test system is SN12C renal. As to conditions: 10 µM unless noted.
A further test deals with UO-31 renal. As to conditions: 10 µM unless noted.
A further test concerns TK-10 renal. The settings on record: 10 µM unless noted.
The next test relates to ACHN renal. The settings on record: 10 µM unless noted.
The next test relates to CAKI-1 renal. The settings on record: 10 µM.
The next test concerns MOLT-4 leukemia. The settings on record: 10 µM unless noted.
In another test the test system is A498 renal. The settings on record: 10 µM unless noted.
The next test has as its system CCRF-CEM leukemia. The settings on record: 10 µM unless noted.

Turning to `Cc1nn(-c2ccccc2)c2nc(CCl)[nH]c(=O)c12`, the growth is 90.6% in the test on HCT-15 colon; 93.9% in the test on SNB-75 CNS; 89.4% in the test with SNB-19 CNS; 101% with U251 CNS; 102% in the test with PC-3 prostate; 98.7% with SK-MEL-5 melanoma. Also, the growth in the test with UACC-62 melanoma was 96.2%; in the test with LOX IMVI melanoma, 2.09% (active); with SK-MEL-28 melanoma it was 110%; with SK-MEL-2 melanoma, 105%; in the test with EKVX NSCLC it was 99.2%; in the test on SN12C renal, 95.7%. Also, the growth in the test with UO-31 renal was -86.3% (active); in the test with TK-10 renal it was 63.3%; in the test with ACHN renal, 90.3%; in the test with CAKI-1 renal it was 99.6%; with MOLT-4 leukemia, 79.6%.

Take `COc1ccc(-c2nnc(/N=C3/C(=O)Nc4ccc(Br)cc43)o2)cc1`: the growth in the test with HCT-15 colon was 91.3%; in the test with SNB-75 CNS, 90%; in the test on SNB-19 CNS it was 97.8%; in the test on U251 CNS, 107%; in the test on PC-3 prostate, 104%; with SK-MEL-5 melanoma, 98.8%. Besides, the growth in the test on UACC-62 melanoma is 95.7%; in the test with SK-MEL-28 melanoma, 102%; with SK-MEL-2 melanoma it was 101%; in the test with EKVX NSCLC, 91.7%; with SN12C renal, 107%; with UO-31 renal, 81.3%. For the same compound, the growth in the test with ACHN renal was 93.7%; with CAKI-1 renal, 88.8%; in the test on A498 renal, 91.9%; in the test with CCRF-CEM leukemia, 96%; in the test on MOLT-4 leukemia, 96.1%.

Turning to `CCC(CC)N1C(=O)/C(=c2\sc3n(c2=O)C2C(NN=3)N(CC)C(=O)N2CC)c2ccccc21` (stereo unspecified), the growth with HCT-15 colon was 10.4%; in the test with SNB-75 CNS, -4.75% (active); with SNB-19 CNS, 26.4%; in the test with U251 CNS, 27.1%; in the test on PC-3 prostate it was 33.7%; with SK-MEL-5 melanoma, -20.1% (active). Further, the growth was 17.9% in the test on LOX IMVI melanoma; 58.6% with SK-MEL-28 melanoma; 59.4% in the test on SK-MEL-2 melanoma; 48.1% in the test on EKVX NSCLC; 18.2% with SN12C renal; 39.8% with UO-31 renal. Also, the growth in the test with TK-10 renal was 86.5%; in the test on ACHN renal, 32%; in the test with CAKI-1 renal it was 39.9%; in the test on A498 renal it was -17% (active); with CCRF-CEM leukemia, 15.8%; in the test on MOLT-4 leukemia, 10%.

For the compound `O=C(O)c1ccc(-n2cc(CNc3ccc(F)cc3)c(-c3ccc(C(F)(F)F)cc3)n2)cc1`, the growth is 65.4% in the test on HCT-15 colon; 84.3% with SNB-19 CNS; 79.3% with U251 CNS; 79.4% in the test on PC-3 prostate; 67.9% with SK-MEL-5 melanoma; 89.9% in the test with UACC-62 melanoma. The growth was 99.5% with LOX IMVI melanoma; 88.1% with SK-MEL-28 melanoma; 110% with SK-MEL-2 melanoma; 74.4% with EKVX NSCLC; 94.4% in the test with SN12C renal; 67.2% with UO-31 renal. Further, the growth was 110% with TK-10 renal; 76.6% in the test with ACHN renal; 76.2% in the test on CAKI-1 renal; 90.3% with A498 renal; 81.9% in the test with CCRF-CEM leukemia; 81% with MOLT-4 leukemia.

In the case of `CCN1C/C(=N\S(=O)(=O)c2ccccc2)N(CC)C1=S`, the growth in the test on HCT-15 colon was 101%; in the test on SNB-75 CNS it was 91.3%; with SNB-19 CNS, 98.2%; with U251 CNS, 97.4%; in the test on PC-3 prostate it was 110%; in the test with SK-MEL-5 melanoma, 102%. The growth was 95.2% in the test on UACC-62 melanoma; 99.3% in the test on LOX IMVI melanoma; 104% in the test on SK-MEL-28 melanoma; 104% with SK-MEL-2 melanoma; 99% in the test on EKVX NSCLC; 98.1% with SN12C renal. Further, the growth is 89.9% in the test with UO-31 renal; 100% in the test on TK-10 renal; 102% with ACHN renal; 95.3% in the test with CAKI-1 renal; 101% in the test with MOLT-4 leukemia.

In the case of `CCN1C(=O)N(CC)C2C1NN=C1SC(c3ccccc3)=CC(=O)N12` (stereo unspecified), the growth in the test on HCT-15 colon was 19.2%; with SNB-75 CNS, 14%; with SNB-19 CNS, 31.8%; in the test with U251 CNS it was 14.5%; in the test on PC-3 prostate, 17.1%; in the test with SK-MEL-5 melanoma, 38.2%. Besides, the growth is 19.4% with UACC-62 melanoma; 59.5% in the test on SK-MEL-28 melanoma; 45.6% in the test with EKVX NSCLC; 36.7% with SN12C renal; 43.3% with UO-31 renal; 62.8% in the test with TK-10 renal. For the same compound, the growth in the test with ACHN renal is 45.2%; in the test on CAKI-1 renal it was 37.5%; with A498 renal, -7.16% (active); in the test on CCRF-CEM leukemia it was 13.2%; in the test with MOLT-4 leukemia it was 18.2%.

Consider `COc1cc(C2CC(c3ccc(Nc4nc(NCCO)nc(Nc5ccc(Cl)cc5)n4)cc3)=Nc3c(N)nc(N)nc3N2)cc(OC)c1OC` (stereo unspecified), for which the growth with HCT-15 colon is 54.2%; in the test with SNB-75 CNS, 91.4%; in the test on SNB-19 CNS, 47.1%; in the test on U251 CNS, 38.7%; in the test on PC-3 prostate, 41.9%; with SK-MEL-5 melanoma, 53.4%. Moreover, the growth in the test on UACC-62 melanoma is 77.6%; in the test with LOX IMVI melanoma, 53.1%; in the test on SK-MEL-28 melanoma, 96.4%; in the test with SK-MEL-2 melanoma it was 75.9%; in the test on EKVX NSCLC, 109%; in the test on SN12C renal, 49.9%. In addition, the growth in the test with UO-31 renal was 85.1%; with TK-10 renal, 95.8%; in the test on ACHN renal it was 79.3%; in the test on CAKI-1 renal, 53.8%; in the test on A498 renal, 99.8%; with CCRF-CEM leukemia it was 23.8%. In addition, the growth in the test on MOLT-4 leukemia was 19.9%.

For the compound `C#C[C@]1(O)CC[C@H]2[C@@H]3CC=C4c5sc(Nc6cccc(Cl)n6)nc5CC[C@]4(C)[C@H]3CC[C@@]21C`, the growth in the test with HCT-15 colon was -66.9% (active); in the test with SNB-75 CNS, -25% (active); in the test with SNB-19 CNS, -1.43% (active); in the test on U251 CNS it was 4.83% (active); in the test on PC-3 prostate it was 4.35% (active); in the test with SK-MEL-5 melanoma, -90.7% (active). Also, the growth was -14.4% (active) in the test on UACC-62 melanoma; -59.9% (active) in the test with SK-MEL-28 melanoma; -24.9% (active) in the test with SK-MEL-2 melanoma; 1.89% (active) in the test with EKVX NSCLC; 40% with SN12C renal; -37.8% (active) with UO-31 renal. Also, the growth with TK-10 renal is 33.2%; with ACHN renal, 16.4%; with CAKI-1 renal, -40.6% (active); in the test on A498 renal, -62.6% (active); in the test with CCRF-CEM leukemia, 5.11% (active); with MOLT-4 leukemia it was -15.9% (active).
